Reference: PubChem BioAssay AID1159580 (chemical genetic matrix, 2015)
The whole screen tested about 5,500 compounds, of which about 2,000 (36%) were called active. About 18% were inconclusive and are not listed. No stated cut-off is given here; in the data, active means normalized growth mostly below about 0.91 (no sharp cut-off); inconclusive means no clear call, values can overlap the other calls; inactive means mostly above about 0.92. This is one part of the list.

Assay: chemical genetic growth profiling, strain panel (AID 1159580);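 further: tested at 20 µM; growth read once vehicle control cultures reached saturation at 30 °C; 1 = growth at the plate median or of vehicle wells; lower values mean less growth of the strain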
Conditions: S. cerevisiae deletion strains, growth OD

Measured: normalized growth

CCCN(CCc1ccccc1)C1CCc2c(O)cccc2C1 (centres undefined)
inactive: locus YAL013W, strain DEP1, active compounds read low 0.992 | locus YAL040C, strain CLN3, active compounds read low 1.02 | locus YCL061C, strain MRC1 (second series), active compounds read low 1 | locus YDR363W, strain ESC2, active compounds read low 1.02 | locus YER002W, strain NOP16, active compounds read low 1 | locus YGR229C, strain SMI1, active compounds read low 0.988 | locus YJR075W, strain HOC1, active compounds read low 1 | locus YMR263W, strain SAP30, active compounds read low 1 | locus YMR307W, strain GAS1, active compounds read low 0.997 | locus YNL153C, strain GIM3, active compounds read low 0.957 | locus YNL175C, strain NOP13, active compounds read low 1 | locus YNL224C, strain SQS1, active compounds read low 1.01 | locus YOR083W, strain WHI5 (second series), active compounds read low 1.02 | locus YPL055C, strain LGE1, active compounds read low 0.973
